Assay outcomes: PubChem, National Center for Advancing Translational Sciences (NCATS)
Only some compounds are listed: those with a hit (about 7.6% of all), similar ones and a draw of the others.
Giardia kill – kills Giardia lamblia; AID 540267; Giardia lamblia trophozoite viability; 340,000 compounds, 0.15% hits; activity change, % at 7.66 µM, hits read low; in the data active = activity change below about -80%; inconclusive = between about -30% and that limit;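 note: parasites exposed to compound for two days anaerobically before the ATP read; % is set by controls: 0 for no effect and ±100 for the full control effect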
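Luminescent ATP signal served as the viability read-out, measured 15-30 min after adding ATP detection reagent to trophozoites that had been incubated with compounds for 48 hrs at 37 deg C anaerobically at 100 cells/well.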
p53 reactivator – restores transcriptional activity of mutant p53; 320,000 compounds, 0.063% hits; H1299 p53-A138V BP100-luciferase reporter, luminescence, 24 h; Potency, µM (series often up to 92.2 µM), inactives show at the highest dose activity change, positive = activation, actives largely listed as activators; note: potency is the fitted concentration of half-maximal effect; % of control where 0% means no effect; nearly all actives have a fitted effect of over 45% in size
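p53-null H1299 cells stably carrying temperature-sensitive p53-A138V and a BP100-luciferase reporter were pinned with compounds (4-point, 1:5 series) and held 24 hrs at 37 deg C. Luminescence was read 10 min after detection reagent.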
ELG1 DNA repair – blocks ELG1-dependent DNA repair in HEK293T cells. HEK293T ELG1-luciferase reporter, luminescence, 16 h; DNA damage induced by 5-fluorouridine. Potency, µM (highest dose often 46.1 µM), inactives show top-dose activity change, negative = inhibition, usual class: inhibitors. 330,000 compounds, 2.3% hits. AID 504467; note: potency is the fitted concentration of half-maximal effect; % is set by controls: 0 for no effect and ±100 for the full control effect; nearly all actives have a fitted effect of over 55% in size
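HEK293T cells expressing luciferase-tagged ELG1 (2,000/well) received 5-Fluorouridine plus compound or DMSO for 16 hr at 37 °C. Luciferase was read by ONE-Glo luminescence after 30 min at room temperature.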
Gal4-VP16 FLuc – counter-screen for ROR gamma inhibitors: Gal4-VP16 reporter; Drosophila S2 Gal4-VP16 UAS-luciferase, luminescence, 20 h; Potency, µM (series often up to 53.6 µM), inactives show at the highest dose activity, negative = inhibition, most hits filed as inhibitors; 310,000 compounds, 3.5% hits; AID 2546;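 note: Gal4-VP16 expression switched on by copper sulfate through the metallothionein promoter; potency is the fitted concentration of half-maximal effect; % is set by controls: 0 for no effect and ±100 for the full control effect; nearly all actives have a fitted effect of over 50% in size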
RORgamma inh – inhibitors of mouse ROR gamma transcriptional activity | Drosophila S2 Gal4-RORgamma UAS-luciferase reporter, 20 h | 310,000 compounds, 5.4% hits | Potency, µM (doses to about 53.6 µM), for the others: at the top dose activity change, negative = inhibition, hits mostly inhibitors | P51450 | AID 2551; note: potency is the fitted concentration of half-maximal effect; % is set by controls: 0 for no effect and ±100 for the full control effect; nearly all actives have a fitted effect of over 60% in size
Target sequence (P51450 whole entry, looked up, the tested form may be a part): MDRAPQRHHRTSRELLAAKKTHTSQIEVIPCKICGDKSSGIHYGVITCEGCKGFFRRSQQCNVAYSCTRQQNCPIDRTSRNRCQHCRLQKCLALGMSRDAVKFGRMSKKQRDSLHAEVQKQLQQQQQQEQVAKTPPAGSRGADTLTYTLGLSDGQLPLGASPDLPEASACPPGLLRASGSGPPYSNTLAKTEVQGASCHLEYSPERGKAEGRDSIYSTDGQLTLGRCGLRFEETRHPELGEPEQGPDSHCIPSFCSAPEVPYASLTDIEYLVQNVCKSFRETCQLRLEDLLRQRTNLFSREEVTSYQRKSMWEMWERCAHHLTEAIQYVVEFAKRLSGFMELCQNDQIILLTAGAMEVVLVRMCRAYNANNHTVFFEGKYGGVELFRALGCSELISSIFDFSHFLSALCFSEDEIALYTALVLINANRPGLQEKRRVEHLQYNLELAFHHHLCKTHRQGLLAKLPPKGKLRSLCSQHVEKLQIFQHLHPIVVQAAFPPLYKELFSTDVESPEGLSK
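Schneider cells (Drosophila), stable Gal4 DBD–ROR gamma + UAS-luc; 1 hr cmpd preincubation; Cu2+ induction 700 uM final; 20 hr ambient; luminescence.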
BRCA1 expr up – activators of BRCA1 expression; Potency, µM (doses to about 46.1 µM), inactives show top-dose activation, actives largely listed as activators; MCF7-BRCA1-FFLuc reporter, luminescence, 48 h; response scale: scaled: vehicle 0%, 10 µM genistein 100%; AID 624202; 380,000 compounds, 1.1% hits; note: potency is the fitted concentration of half-maximal effect; nearly all actives have a fitted effect of over 80% in size
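MCF7 cells carrying a BRCA1-firefly luciferase reporter (2000 cells/well, phenol-red free MEM) were attached for 2 h at 37 °C, then given compounds for 48 h. Luminescence was read 15 min after luciferase reagent; activity normalized to genistein (10 microM) and DMSO.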
* hit, by the source's call; ? = inconclusive; . = no result given; [ ] = dose if it differs, or a comment. Unless noted, calls come from the whole dose curve; as a rule, active = well fitted curve in the direction sought with a large enough effect; inconclusive = small, poorly fitted or top-dose-only effect, or another doubt; inactive = no such curve, though single readings can be large; an effect the other way counts as inactive or inconclusive.

SMILES	Giardia kill	p53 reactivator	ELG1 DNA repair	Gal4-VP16 FLuc	RORgamma inh	BRCA1 expr up
Cc1ccccc1OCC(=O)OCc1cc(=O)n2ccsc2n1	.	.	.	.	.	0%
O=C1NC[C@H](Cc2ccc(O)cc2)N(CCc2cccc(F)c2)C1=O	.	.	.	.	.	24%
COCCN1Cc2cccc(C(=O)Nc3ccc(-c4nc5ccccc5[nH]4)cc3)c2C1=O	87	4%	?	-7%	22%[10 µM]	?
COc1ccc(-c2csc(C(C)(O)c3ccccc3)n2)cc1 (configuration not stated)	.	.	.	.	.	57%
Cc1ccc(-c2csc(NC(=O)c3ccc4c(=O)n5c(nc4c3)CCCCC5)n2)cc1	17	-5%	2.9µM*	-9%	?	-9%
Cc1ccc(Nc2ncnc3sc(C)c(C)c23)cc1C	-11	8%	?	-1%	0%	0%
CCOC(=O)c1cc(-c2ccc(F)cc2)nc2c1c(=O)[nH]c(=O)n2Cc1ccccc1	8	-4%	29%	-8%	-4%	2%
CSc1cccc(NC(=S)N(Cc2ccc(C)cc2)Cc2cccnc2)c1	19	2%	?	?	5µM*	-50%
Cc1ccc(S(=O)(=O)N2CCCCC2)cc1NC(=O)c1ccc2c(=O)n3c(nc2c1)CCCCC3	.	-6%	12µM*	-2%	41%	.
COc1ccccc1C(=O)NNC(=S)NC(=O)c1ccco1	?	?	?	?	16µM*	-86%
C=CCN(CC=C)S(=O)(=O)c1ccc(NC(=S)NC(=O)/C=C/c2cccc3ccccc23)cc1	2	1%	11%	?	2.2µM*	-11%
CC(C)CN1CCCC2(CCN(C(=O)c3csnn3)CC2)C1	.	.	.	-3%	-18%	.
O=C(O)c1ccccc1C(=O)Nc1cc(C(F)(F)F)ccc1N1CCCC1	16	14%	-5%	-1%	-5%	-2%
Cc1ccc(-n2ncc3c(NNC(=O)c4ccco4)ncnc32)c(C)c1	14	7%	0%	?	11µM*	12%
Cc1ccc2oc3nc(C)c(C(=O)O)cc3c(=O)c2c1	-1	4%	?	?	-25%	2.8µM*
CCOc1ccccc1NC(=O)C1CCCC1	18	.	.	.	.	-12%
CC(C)c1ccc(N2C(=O)CC(Sc3nc4ccccc4o3)C2=O)cc1 (configuration not stated)	5	-8%	?	4µM*	5µM*	-10%
O=C(OCC(=O)N1CCOCC1)c1cccc(S(=O)(=O)Nc2ccc(F)cc2)c1	8	-7%	-5%	.	.	-13%
Nc1nc2sc3c(c2cc1C(=O)N1CCOCC1)CCCC3	-17	12%	?	13%	?	18%
O=C(NCCC1=CCCCC1)c1cc(S(=O)(=O)N2CCCCC2)ccc1Cl	11	11%	9%	.	.	11%
CCCCN(C(=O)c1cccc(S(=O)(=O)N2CCOCC2)c1)c1c(N)n(CCC)c(=O)[nH]c1=O	-2	-2%	7%	-6%	-10%	-6%
O=C(O)c1ccc(S(=O)(=O)c2ccc3c(c2)C(=O)N(NC(=O)c2ccc(O)cc2)C3=O)cc1	-6	0%	9%	10µM*	6.3µM*	0%
O=S(=O)(c1cccs1)N1CCN(CC(O)COc2cc(Cl)ccc2Cl)CC1 (configuration not stated)	2	-3%	8.2µM*	18µM*	-10%	-64%
Cc1nc(C(=O)NNC(=O)c2ccccc2)c(C(F)(F)F)o1	-2	1%	?	-4%	11µM*	-13%
CC(C)CNc1ncnc2c1sc1nc(N3CCOCC3)c3c(c12)CC(C)(C)OC3	-17	12%	?	1%	-13%	-9%
SMILES	Giardia kill	p53 reactivator	ELG1 DNA repair	Gal4-VP16 FLuc	RORgamma inh	BRCA1 expr up
CC(C)Cc1nn2c(=O)cc(COC(=O)c3ccc4c(c3)OCO4)nc2s1	.	.	.	.	.	-21%
CCCCc1nc2cc(C(=O)N3CCCC3)ccc2o1	-2	10%	?	1%	-11%	8.9µM*
Nc1nc(SCC(=O)Nc2ccc(Oc3ccccc3)cc2)n[nH]1	-4	2%	-1%	18µM*	?	-19%
Cc1ccc(-c2c[nH]c(=S)n2-c2ccccc2F)cc1	12	-3%	-8%	5µM*	1.6µM*	-19%
O=C(NNC1=NS(=O)(=O)c2ccccc21)c1ccc([N+](=O)[O-])cc1	?	-5%	-4%	?	13µM*	34%
NC(=S)N/N=C/c1c[nH]c2ccccc12	8	6%	-1%	?	2.5µM*	24%
CC(C)CC1(C)N=C(c2ccccc2)C(=S)N1 (configuration not stated)	2	2%	5%	2.8µM*	2.8µM*	-29%
CCC(C)Nc1nc(CN2CCOCC2)nc2sc3c(c12)CCC3 (configuration not stated)	-3	-2%	?	?	11µM*	-6%
O=C(CCc1c[nH]c2ccccc12)OCc1cccc([N+](=O)[O-])c1	-8	2%	-4%	9%	3%	-25%
COc1ccccc1CC(=O)Nc1cc2oc3ccccc3c2cc1OC	-7	-1%	-1%	-20%	-3%	-8%
NC(=O)N/N=C/c1cn(-c2ccccc2)nc1-c1cccnc1	20	3%	17%	3%	-3%	2%
Cc1ccc2nc(SCC(=O)c3c(N)n(C4CC4)c(=O)[nH]c3=O)[nH]c2c1	-9	-3%	0%	.	.	23%
O=C1C2C3C=CC(c4ccccc4)(C2C(=O)N1c1cccc(Cl)c1)C1C(=O)N(c2cccc(Cl)c2)C(=O)C31 (configuration not stated)	0	0%	1%	-10%	20%	-37%
O=S(=O)(c1ccc2ccccc2c1)N1C=CC(C(F)(F)F)=NCC1	5	1%	15%	7%	-26%	9%
COc1ccc(NC(=S)N(Cc2ccccn2)Cc2ccccc2Cl)cc1	0	6%	?	-15%[10 µM]	5.6µM*	1%
CS(=O)(=O)N1CCc2cc(-c3csc(NC(=O)Cc4cccs4)n3)ccc21	3	0%	5.8µM*	?	17%	-85%
Cc1nnnn1-c1cccc(C(=O)O)c1	-17	6%	11%	-2%	-31%	14%
O=C(/C=C1\C(=O)Nc2ccccc21)/C=C1\C(=O)Nc2ccccc21	-17	-5%	11%	10µM*	13µM*	-62%
CCC1Oc2ccc(C)cc2N(CC(=O)N(Cc2ccc3c(c2)OCO3)CC2CCCO2)C1=O (configuration not stated)	10	-3%	?	-1%	40%	-40%
CCOC(=O)N1CCC(=NNC(=O)c2cc3ccccc3cc2O)CC1	-3	5%	5%	?	13µM*	-32%
CCOC(=O)C(C)Sc1nnc(-c2ccccc2O)n1-c1ccc(C)cc1 (configuration not stated)	-27	-7%	-10%	5.6µM*	3.2µM*	0%
